Inconclusive results are not listed. Activity calls are given as the source filed them. Unless noted, calls follow the shape of the full dose curve.
How the values were obtained:
[1] = Validation screen for inhibitors of Lassa infection (AID 463096)
[2] = Inducers of the Endoplasmic Reticulum Stress Response (ERSR) in human glioma: Validation (AID 504836; active = well fitted curve in the direction sought with a large enough effect; an effect the other way counts as inactive or inconclusive)
Summary of the method: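 Stably transfected U87-MG human glioma cells carrying a GRP78-based luminescent sensor were seeded at 1000 cells/well, pin-dosed with compounds and incubated 16 h. Luciferase reagent was then added, and end-point luminescence was read after 10 min at room temperature.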

[3] = qHTS for Inhibitors of the Functional Ribonucleoprotein Complex (vRNP) of Lassa (LASV) Arenavirus: LASV Primary Screen - GLuc reporter signal (AID 1347082; calls by dose curve; tested in HEK293 reporter line; also: series mostly up to about 57 µM; nearly all actives have a fitted effect of over 60% in size)
[4] = qHTS for Inhibitors of the Functional Ribonucleoprotein Complex (vRNP) of Lassa (LASV) Arenavirus: Viability assay - alamar blue signal for LASV Primary Screen (AID 1347083; calls by dose curve; tested in HEK293 reporter line; also: series mostly up to about 57 µM; nearly all actives have a fitted effect of over 80% in size)
[5] = qHTS for Inhibitors of the Functional Ribonucleoprotein Complex (vRNP) of Lymphocytic Choriomeningitis Arenaviruses (LCMV): Viability assay - alamar blue signal for LCMV Primary Screen (AID 1347085; calls by dose curve; tested in HEK293 reporter line; also: series mostly up to about 57 µM; nearly all actives have a fitted effect of over 80% in size)
[6] = target: Nucleoprotein (Lymphocytic choriomeningitis virus (strain Armstrong)) (UniProt P09992); assay: qHTS for Inhibitors of the Functional Ribonucleoprotein Complex (vRNP) of Lymphocytic Choriomeningitis Arenaviruses (LCMV): LCMV Primary Screen - GLuc reporter signal (AID 1347086); also: series mostly up to about 57 µM; nearly all actives have a fitted effect of over 70% in size
Sequence of Nucleoprotein (Lymphocytic choriomeningitis virus (strain Armstrong)) (P09992 whole entry, looked up): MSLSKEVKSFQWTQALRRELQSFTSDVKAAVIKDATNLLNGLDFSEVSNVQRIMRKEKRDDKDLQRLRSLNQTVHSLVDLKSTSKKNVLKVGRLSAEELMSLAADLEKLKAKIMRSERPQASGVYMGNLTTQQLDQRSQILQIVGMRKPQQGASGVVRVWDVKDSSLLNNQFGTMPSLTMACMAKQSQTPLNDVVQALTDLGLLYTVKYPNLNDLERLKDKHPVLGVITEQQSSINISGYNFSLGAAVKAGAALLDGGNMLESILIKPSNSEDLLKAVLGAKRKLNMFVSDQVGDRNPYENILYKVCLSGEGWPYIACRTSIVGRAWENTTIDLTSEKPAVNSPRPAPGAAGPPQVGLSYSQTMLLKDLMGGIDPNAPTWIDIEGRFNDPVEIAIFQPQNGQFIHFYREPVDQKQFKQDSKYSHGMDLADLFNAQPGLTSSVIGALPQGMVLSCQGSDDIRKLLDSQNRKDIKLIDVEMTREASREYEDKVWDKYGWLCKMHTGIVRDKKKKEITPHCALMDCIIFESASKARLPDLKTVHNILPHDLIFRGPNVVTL

[7] = target: Alpha-galactosidase (Coffea arabica) (UniProt Q42656); assay: Counterscreen for Glucocerebrosidase Inhibitors: qHTS Assay for Coffee Bean alpha-Galactosidase at pH 5.9 (AID 998; active = well fitted curve in the direction sought with a large enough effect; an effect the other way counts as inactive or inconclusive)
Sequence of Alpha-galactosidase (Coffea arabica) (Q42656 whole entry, looked up): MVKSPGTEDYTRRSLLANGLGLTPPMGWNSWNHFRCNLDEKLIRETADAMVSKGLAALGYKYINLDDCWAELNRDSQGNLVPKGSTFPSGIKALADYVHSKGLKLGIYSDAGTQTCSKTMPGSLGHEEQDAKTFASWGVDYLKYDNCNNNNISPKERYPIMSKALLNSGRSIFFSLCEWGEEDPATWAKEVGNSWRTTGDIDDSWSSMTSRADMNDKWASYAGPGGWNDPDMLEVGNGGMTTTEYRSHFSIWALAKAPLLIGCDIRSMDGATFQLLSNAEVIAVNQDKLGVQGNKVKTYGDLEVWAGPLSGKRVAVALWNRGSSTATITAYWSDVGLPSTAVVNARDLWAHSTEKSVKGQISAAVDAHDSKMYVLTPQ
Summary of the method: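 In 50 mM citric acid pH 5.9 with 0.005% Tween-20, coffee bean enzyme hydrolyses 80 uM 4-MU alpha-D-galactopyranoside over 20 min at RT. Activity is normalized to controls; AC50 comes from Hill-modelled concentration-response data.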

[8] = target: Cytochrome P450 3A4 (Homo sapiens) (UniProt P08684); assay: qHTS Assay for Inhibitors and Substrates of Cytochrome P450 3A4 (AID 884; active = well fitted curve in the direction sought with a large enough effect; an effect the other way counts as inactive or inconclusive; also: potency is read from the fitted curve at half-maximal effect; nearly all actives have a fitted effect of over 50% in size)
Sequence of Cytochrome P450 3A4 (Homo sapiens) (P08684 whole entry, looked up): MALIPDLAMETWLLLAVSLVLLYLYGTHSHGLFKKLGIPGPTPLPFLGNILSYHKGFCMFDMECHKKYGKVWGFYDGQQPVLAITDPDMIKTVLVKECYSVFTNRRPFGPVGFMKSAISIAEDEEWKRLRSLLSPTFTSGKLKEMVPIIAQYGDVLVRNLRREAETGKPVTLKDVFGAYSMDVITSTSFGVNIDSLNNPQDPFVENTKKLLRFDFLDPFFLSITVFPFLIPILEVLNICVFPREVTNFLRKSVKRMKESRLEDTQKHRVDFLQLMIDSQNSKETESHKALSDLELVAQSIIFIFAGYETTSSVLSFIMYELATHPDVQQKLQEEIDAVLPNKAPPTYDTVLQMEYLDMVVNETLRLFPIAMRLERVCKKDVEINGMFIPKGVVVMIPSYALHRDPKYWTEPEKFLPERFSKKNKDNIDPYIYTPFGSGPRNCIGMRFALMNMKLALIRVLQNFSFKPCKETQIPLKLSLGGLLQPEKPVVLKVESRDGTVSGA
Summary of the method: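 Luminescent readout of luciferin produced by CYP3A4 (20 nM) dealkylation of Luciferin-PPXE, 25 uM (its KM). NADPH-driven reaction ran 60 min at RT after 10 min compound preincubation; data scaled to 57 uM ketoconazole as 100% inhibition.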

[9] = target: Cytochrome P450 3A4 (Homo sapiens) (UniProt P08684); assay: qHTS Assay for Activators of Cytochrome P450 3A4 (AID 885; active = well fitted curve in the direction sought with a large enough effect; an effect the other way counts as inactive or inconclusive; also: nearly all actives have a fitted effect of over 65% in size)
Summary of the method: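 Activators are scored by enhanced luminescence from CYP3A4 conversion of luciferin-PPXE (25uM, equal to KM) to luciferin, after 60 min at RT with an NADPH-regenerating system.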

[10] = target: M-phase phosphoprotein 8 (Homo sapiens) (UniProt Q99549); assay: qHTS Validation Assay for Inhibitors for MPP8 Chromodomain Interactions with Methylated Histone Tails (AID 488949; active = well fitted curve in the direction sought with a large enough effect; an effect the other way counts as inactive or inconclusive;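 also: AlphaScreen signal from MPP8 chromodomain bound to biotinylated H3K9me3 peptide; top concentration of the series differs between compounds; nearly all actives have a fitted effect of over 55% in size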)
Sequence of M-phase phosphoprotein 8 (Homo sapiens) (Q99549 whole entry, looked up): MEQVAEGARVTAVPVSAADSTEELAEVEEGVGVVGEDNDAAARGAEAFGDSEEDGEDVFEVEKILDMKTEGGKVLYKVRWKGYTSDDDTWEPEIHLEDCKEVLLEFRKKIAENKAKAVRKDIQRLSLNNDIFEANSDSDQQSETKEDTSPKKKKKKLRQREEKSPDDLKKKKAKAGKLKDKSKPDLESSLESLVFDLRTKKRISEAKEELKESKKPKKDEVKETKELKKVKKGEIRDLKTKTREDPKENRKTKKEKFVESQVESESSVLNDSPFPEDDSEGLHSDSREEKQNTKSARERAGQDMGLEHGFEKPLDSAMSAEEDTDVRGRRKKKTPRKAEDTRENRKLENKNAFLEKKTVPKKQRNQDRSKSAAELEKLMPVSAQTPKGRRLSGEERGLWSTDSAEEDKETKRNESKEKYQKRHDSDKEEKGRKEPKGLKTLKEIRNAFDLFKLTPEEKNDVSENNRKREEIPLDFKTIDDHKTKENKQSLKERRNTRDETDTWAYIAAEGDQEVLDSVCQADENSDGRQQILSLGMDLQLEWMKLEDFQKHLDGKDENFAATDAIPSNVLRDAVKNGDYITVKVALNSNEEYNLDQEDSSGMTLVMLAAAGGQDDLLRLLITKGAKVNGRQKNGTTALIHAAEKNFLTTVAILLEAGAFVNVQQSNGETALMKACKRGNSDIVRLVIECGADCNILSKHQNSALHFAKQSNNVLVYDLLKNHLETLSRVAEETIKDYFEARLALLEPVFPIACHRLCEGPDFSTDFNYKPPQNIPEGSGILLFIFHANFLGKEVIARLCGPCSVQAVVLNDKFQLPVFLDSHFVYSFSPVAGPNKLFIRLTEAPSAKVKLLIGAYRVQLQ
Summary of the method: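 AlphaScreen proximity signal from streptavidin donor and Ni-chelate acceptor beads (10 ug/mL each) reported binding of MPP8 to trimethyl-K9 H3(1-18) peptide, both at 50 nM. The complex formed 30 min before a 30 min compound exposure at room temperature, in PBS pH 7.4.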

[11] = target: Chromobox protein homolog 1 (Homo sapiens) (UniProt P83916); assay: qHTS Validation Assay for Inhibitors of HP1-beta Chromodomain Interactions with Methylated Histone Tails (AID 488953; active = well fitted curve in the direction sought with a large enough effect; an effect the other way counts as inactive or inconclusive;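 also: loss of AlphaScreen luminescence from HP1-beta binding biotinylated H3K9me3 peptide; series mostly up to about 110 µM; nearly all actives have a fitted effect of over 50% in size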)
Sequence of Chromobox protein homolog 1 (Homo sapiens) (P83916 whole entry, looked up): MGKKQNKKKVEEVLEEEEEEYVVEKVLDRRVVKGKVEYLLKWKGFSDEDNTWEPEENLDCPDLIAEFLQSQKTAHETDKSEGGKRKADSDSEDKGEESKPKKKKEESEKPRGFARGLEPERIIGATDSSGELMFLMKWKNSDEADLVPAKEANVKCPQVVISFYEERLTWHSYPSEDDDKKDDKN
Summary of the method: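 AlphaScreen proximity signal from streptavidin donor and nickel chelate acceptor beads (final 10 ug/mL) after 30 min dark incubation. Compounds had 30 min at room temperature with preformed complex of 50 nM HP1-beta and 50 nM b-H3(1-18)K9me3 in PBS pH 7.4 with 0.01% Tween-20.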

Measured: Potency

CC1=C(C(=O)O)N2C(=O)[C@@H](NC(=O)C(N)c3ccccc3)[C@H]2SC1 (some centres not stated)
inactive: [1] | [2] | [3] | [4] | [5] | [6]

CCCCCC[C@@H]([C@@H](C)O)n1cnc2c(N)ncnc21
inactive: [1] | [2] | [3] | [4] | [5] | [6]

O=C(/C=C/c1ccc(O)cc1)c1ccc(O)cc1O
inactive: [1] | [2] | [3] | [4] | [5] | [6]

O=C(O)/C=C/C(O)c1ccc(Cl)cc1 (configuration not stated)
inactive: [1] | [2] | [3] | [4] | [5] | [6]

COC(=O)C(N)Cc1ccc(Cl)cc1 (configuration not stated)
inactive: [1] | [2] | [3] | [4] | [5] | [6]

CC(N)=NCCCC[C@@H](N)C(=O)O
inactive: [1] | [2] | [3] | [4] | [5] | [6]

COC(=O)C1=C(C)NC(C)=C([N+](=O)[O-])C1c1ccccc1C(F)(F)F (configuration not stated)
inactive: [1] | [2] | [3] | [4] | [5] | [6]

C=CCN1CCc2cc(O)c(O)cc2C(c2ccccc2)C1 (configuration not stated)
inactive: [1] | [2] | [3] | [4] | [5] | [6]

CCCN(CCc1ccccc1)C1CCc2c(O)cccc2C1 (configuration not stated)
inactive: [1] | [2] | [3] | [4] | [5] | [6]

O=C(O)/C=C/c1cnc[nH]1
inactive: [1] | [2] | [3] | [4] | [5] | [6]

NC1C=CC=C(C(=O)O)C1 (configuration not stated)
inactive: [1] | [2] | [3] | [4] | [5] | [6]

CC(=O)N[C@H](C(=O)O)C(C)(C)SN=O
inactive: [1] | [2] | [3] | [4] | [5] | [6]

NC(C(=O)N[C@@H]1C(=O)N2C(C(=O)O)=C(Cl)CS[C@H]12)c1ccccc1 (some centres not stated)
inactive: [1] | [2] | [3] | [4] | [5] | [6]

Cn1ccnc1
not listed: [8] | [9] | [10] | [11]
inactive: all other assays above

CCCCS(=N)(=O)CC[C@H](N)C(=O)O (some centres not stated)
inactive: [1] | [2] | [3] | [4] | [5] | [6]

CNCCC(Oc1ccccc1C)c1ccccc1 (configuration not stated)
inactive: [1] | [2] | [3] | [4] | [5] | [6]

CC1(C)CCC(NC(=O)[C@@H](N)CCC(=O)O)CC1
inactive: [1] | [2] | [3] | [4] | [5] | [6]

Brc1c(Br)c(Br)c2n[nH]nc2c1Br
active: [8] 3.16 µM
inactive: all other assays above

CC1CN(S(=O)(=O)c2cccc3cnccc23)CCN1 (configuration not stated)
inactive: [1] | [2] | [3] | [4] | [5] | [6]

CCCCOc1cc(CC2CNC(=O)N2)ccc1OC (configuration not stated)
inactive: [1] | [2] | [3] | [4] | [5] | [6]

NC(=O)CC[C@H](N)C(=O)O
inactive: [1] | [2] | [3] | [4] | [5] | [6]

O=C(O)[C@@H]1C[C@H](C(=O)O)N1
inactive: [1] | [2] | [3] | [4] | [5] | [6]

COc1cc(C(O)CO)ccc1O (configuration not stated)
inactive: [1] | [2] | [3] | [4] | [5] | [6]

CCCCCCCCCC(=O)NC(CN1CCOCC1)[C@H](O)c1ccccc1 (some centres not stated)
inactive: [1] | [3] | [4] | [5] | [6]

CCCCC/C=C\CC(O)/C=C/c1cccc(CC(O)CCCCO)n1 (configuration not stated)
inactive: [1] | [2] | [3] | [4] | [5] | [6]

O=C(O)CC1CCCc2ccccc2C1O (configuration not stated)
inactive: [1] | [2] | [3] | [4] | [5] | [6]

CO/N=C(\C(=O)N[C@@H]1C(=O)N2C(C(=O)O)=C(CSc3nc(=O)c(O)nn3C)CSC12)c1csc(N)n1 (some centres not stated)
inactive: [1] | [2] | [3] | [4] | [5] | [6]

NCC(O)(CS(=O)(=O)O)c1ccc(Cl)cc1 (configuration not stated)
inactive: [1] | [2] | [3] | [4] | [5] | [6]

C[C@@H](NCCc1ccc(O)cc1)[C@@H](O)c1ccc(O)cc1
inactive: [1] | [2] | [3] | [4] | [5] | [6]

Cn1cc(C(F)(F)F)nc1-c1ccc(OCC(O)CNCCOc2ccc(O)c(C(N)=O)c2)cc1 (configuration not stated)
inactive: [1] | [2] | [3] | [4] | [5] | [6]

C#CCN1C(C)=C(C(=O)OC)C(c2cccc([N+](=O)[O-])c2)C(C(=O)OCC)=C1C (configuration not stated)
inactive: [1] | [2] | [3] | [4] | [5] | [6]

c1ccc(C2CN3CCSC3=N2)cc1 (configuration not stated)
inactive: [1] | [2] | [3] | [4] | [5] | [6]

— PubChem BioAssay (NCATS)
